Reference: PubChem BioAssay
The other results are listed elsewhere or left out. Calls of active or inactive are those of the source.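 Rule for the calls, unless noted: active = mean inhibition over 43.08%, the solvent-only control mean plus 3 SD; inactive = the rest.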

biological target: Protein phosphatase methylesterase 1 (Homo sapiens) (UniProt Q9Y570); test: human PME-1 methylesterase inhibition confirmation – biochemical, fluorescence polarization, FP-Rh probe, triplicate (AID 2171;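 active = inhibition above the hit cutoff set in the earlier primary screen, cut at about 27% in these data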;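 note: 0% = enzyme with DMSO and 100% = wells lacking PME-1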); conditions: recombinant PME-1, FP-Rh probe fluorescence polarization; at 5.9 µM; stronger effect = higher value
Sequence (Q9Y570 whole entry, looked up): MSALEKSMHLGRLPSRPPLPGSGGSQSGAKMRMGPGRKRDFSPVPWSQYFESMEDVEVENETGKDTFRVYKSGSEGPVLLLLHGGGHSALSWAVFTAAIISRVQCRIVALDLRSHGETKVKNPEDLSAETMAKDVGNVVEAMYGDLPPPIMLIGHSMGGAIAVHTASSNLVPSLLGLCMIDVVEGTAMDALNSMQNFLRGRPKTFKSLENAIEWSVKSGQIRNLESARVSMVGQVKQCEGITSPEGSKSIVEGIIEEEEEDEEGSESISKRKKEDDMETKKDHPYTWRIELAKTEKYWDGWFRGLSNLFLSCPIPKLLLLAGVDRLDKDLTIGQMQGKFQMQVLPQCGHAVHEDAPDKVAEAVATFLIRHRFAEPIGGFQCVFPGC

| SMILES | inhibition |
| --- | --- |
| N#Cc1ccccc1Cn1cc(C(=O)C2CC2)c2ccccc21 | 66.3% (active) |
| O=P(Oc1ccccc1)(Oc1ccccc1)C(O)c1ccccc1 (stereo unspecified) | 78.1% (active) |
| NC(Cc1cc(O)c(O)cc1O)C(=O)O (stereo unspecified) | 69.4% (active) |
| CC1Oc2cc3c(-c4c(O)cc(O)c5c(O)c6c(cc45)OC(C)C(C)C6=O)c(O)cc(O)c3c(O)c2C(=O)C1C (stereo unspecified) | 53.6% (active) |
| COc1ccc(C(O)P(=O)(Oc2ccccc2)Oc2ccccc2)cc1 (stereo unspecified) | 42.8% (active) |

biological target: Platelet-activating factor acetylhydrolase (Homo sapiens) (UniProt Q13093); test: inhibition of plasma PAF acetylhydrolase – biochemical, fluorescence polarization, human, confirmation (AID 463230;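 active = mean inhibition of the triplicate above the hit cutoff set for the earlier primary screen, cut at about 25% in these data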;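 note: 0% = enzyme with DMSO and 100% = wells lacking pPAFAH enzyme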); conditions: recombinant pPAFAH, FP-Rh probe fluorescence polarization; at 3.39 µM; stronger effect = higher value
Sequence (Q13093 whole entry, looked up): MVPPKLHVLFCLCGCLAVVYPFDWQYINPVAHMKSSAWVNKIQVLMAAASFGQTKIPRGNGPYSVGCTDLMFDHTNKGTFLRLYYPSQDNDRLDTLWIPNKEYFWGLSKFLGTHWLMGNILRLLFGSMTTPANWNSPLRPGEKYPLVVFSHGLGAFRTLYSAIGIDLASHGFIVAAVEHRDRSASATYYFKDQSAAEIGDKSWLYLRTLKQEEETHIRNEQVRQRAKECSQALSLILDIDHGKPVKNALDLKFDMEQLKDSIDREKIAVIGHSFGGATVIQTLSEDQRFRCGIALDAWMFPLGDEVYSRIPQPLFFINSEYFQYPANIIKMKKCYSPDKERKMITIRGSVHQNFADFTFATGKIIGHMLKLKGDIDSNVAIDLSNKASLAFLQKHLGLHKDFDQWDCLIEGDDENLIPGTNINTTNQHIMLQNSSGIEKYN

| SMILES | inhibition |
| --- | --- |
| Cc1nn(-c2ccccc2)c(C)c1NC(=O)COC(=O)Cc1ccccc1 | 43.1% (active) |
| O=C1CC(=O)N(Cc2ccccc2)C(=O)N1CCCCCCN1C(=O)CC(=O)N(Cc2ccccc2)C1=O | 4.95% (inactive) |
| NCCc1ccc(S(=O)(=O)F)cc1 | 71.9% (active) |

biological target: Nuclear receptor coactivator 3 (Homo sapiens) (UniProt Q9Y6Q9); test: NCOA3 GAL4-fusion reporter inhibition – cell-based, luminescence, quadruplicate, confirmation (AID 588792); conditions: HEK293 GAL4-SRC3 luciferase reporter, at 3.6 µM, stronger effect = higher value;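 note: 0% = DMSO treated cells and 100% = gossypol at 36 µM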
Sequence (Q9Y6Q9 whole entry, looked up, the tested form may be a part): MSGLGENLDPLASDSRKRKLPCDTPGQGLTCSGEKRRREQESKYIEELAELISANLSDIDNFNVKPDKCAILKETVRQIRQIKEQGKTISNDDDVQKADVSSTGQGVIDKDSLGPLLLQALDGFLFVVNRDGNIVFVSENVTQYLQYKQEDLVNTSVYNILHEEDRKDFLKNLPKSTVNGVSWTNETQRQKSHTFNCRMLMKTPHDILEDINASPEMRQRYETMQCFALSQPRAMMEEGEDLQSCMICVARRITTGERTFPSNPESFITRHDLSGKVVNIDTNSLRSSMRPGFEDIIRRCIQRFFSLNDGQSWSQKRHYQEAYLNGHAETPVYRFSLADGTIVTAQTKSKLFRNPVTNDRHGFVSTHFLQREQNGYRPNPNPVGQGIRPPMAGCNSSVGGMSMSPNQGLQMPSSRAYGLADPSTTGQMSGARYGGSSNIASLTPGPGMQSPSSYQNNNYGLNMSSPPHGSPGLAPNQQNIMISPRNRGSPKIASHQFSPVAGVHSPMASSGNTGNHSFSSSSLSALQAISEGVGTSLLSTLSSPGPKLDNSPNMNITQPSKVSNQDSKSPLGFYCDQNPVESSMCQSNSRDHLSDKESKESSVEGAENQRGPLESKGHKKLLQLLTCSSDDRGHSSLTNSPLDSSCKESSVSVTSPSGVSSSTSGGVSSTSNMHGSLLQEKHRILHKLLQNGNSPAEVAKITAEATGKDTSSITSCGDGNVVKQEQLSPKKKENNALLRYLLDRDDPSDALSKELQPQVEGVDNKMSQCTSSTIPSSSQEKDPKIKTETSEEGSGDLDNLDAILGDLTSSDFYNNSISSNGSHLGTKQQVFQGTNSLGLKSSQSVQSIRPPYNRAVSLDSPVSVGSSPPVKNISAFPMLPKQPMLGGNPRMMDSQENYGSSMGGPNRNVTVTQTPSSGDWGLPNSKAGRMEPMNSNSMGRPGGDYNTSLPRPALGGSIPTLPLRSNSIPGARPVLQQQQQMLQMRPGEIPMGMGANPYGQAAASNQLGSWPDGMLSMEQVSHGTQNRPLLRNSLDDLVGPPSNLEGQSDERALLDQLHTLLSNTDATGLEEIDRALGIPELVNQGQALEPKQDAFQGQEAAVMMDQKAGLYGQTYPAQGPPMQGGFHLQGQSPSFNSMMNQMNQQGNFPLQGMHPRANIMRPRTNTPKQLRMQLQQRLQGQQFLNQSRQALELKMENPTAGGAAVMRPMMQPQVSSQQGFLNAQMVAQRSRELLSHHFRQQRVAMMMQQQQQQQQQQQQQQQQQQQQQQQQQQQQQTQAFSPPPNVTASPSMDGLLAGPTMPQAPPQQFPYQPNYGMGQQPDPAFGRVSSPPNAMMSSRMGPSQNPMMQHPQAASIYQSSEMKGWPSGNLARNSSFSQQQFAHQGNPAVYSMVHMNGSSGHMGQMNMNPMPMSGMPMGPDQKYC

| SMILES | inhibition |
| --- | --- |
| COc1ccc(OC(=O)N(C)C)c(CN(C)C)c1 | 5.12% (inactive) |
| COC1=CC2C3Cc4ccc(OC)c(O)c4C2(CCN3C)CC1=O (stereo unspecified) | 7% (inactive) |
| O=C1C(=O)c2ccccc2-c2ccccc21 | 97.1% (active) |
| O=c1[nH]c2ccccc2n1C1CCN(C(c2nnnn2Cc2ccccc2)C2CC2)CC1 (stereo unspecified) | 22.8% (inactive) |
| COC(=O)C1CN(C#N)N(c2ccc(Cl)cc2)C12c1ccccc1-c1ccccc12 (stereo unspecified) | 13.6% (inactive) |
| C[C@H]1CCC/C=C/C2C[C@H](O)CC2[C@H](O)/C=C/C(=O)O1 (stereo partly specified) | 69.2% (active) |
| CC/C(=N\Nc1ccccc1)c1c(O)[nH]c(=O)[nH]c1=O | 14.7% (inactive) |
| CCCNC(=O)N1[C@H]2CC[C@@H]1C(C(=O)OC)=C(c1ccc(OC(F)(F)F)cc1)C2 | 14.2% (inactive) |

test system: transactivating tegument protein VP16 (Human herpesvirus 1), Gal4-VP16 luciferase reporter; test: repression of VP16-driven luciferase reporter – cell-based, luminescence, high throughput, counter-screen for SRC3 inhibitor project (AID 588794; in the data active = inhibition above about 30%); conditions: mammalian cells, at 3.6 µM, stronger effect = higher value

| SMILES | inhibition |
| --- | --- |
| COc1ccc(OC(=O)N(C)C)c(CN(C)C)c1 | -6.66% (inactive) |
| COC1=CC2C3Cc4ccc(OC)c(O)c4C2(CCN3C)CC1=O (stereo unspecified) | 11.3% (inactive) |
| O=C1C(=O)c2ccccc2-c2ccccc21 | 95.2% (active) |
| O=c1[nH]c2ccccc2n1C1CCN(C(c2nnnn2Cc2ccccc2)C2CC2)CC1 (stereo unspecified) | 20.9% (inactive) |
| COC(=O)C1CN(C#N)N(c2ccc(Cl)cc2)C12c1ccccc1-c1ccccc12 (stereo unspecified) | 33.5% (active) |
| C[C@H]1CCC/C=C/C2C[C@H](O)CC2[C@H](O)/C=C/C(=O)O1 (stereo partly specified) | 80.2% (active) |
| CC/C(=N\Nc1ccccc1)c1c(O)[nH]c(=O)[nH]c1=O | 20.4% (inactive) |
| CCCNC(=O)N1[C@H]2CC[C@@H]1C(C(=O)OC)=C(c1ccc(OC(F)(F)F)cc1)C2 | -7.81% (inactive) |

test system: not listed separately; test: StAR promoter reporter inhibitors, counter-screen for LRH-1 inverse agonist project, cell-based, luminescence, high throughput (AID 651611; in the data active = inhibition above about 28%); conditions: StAR promoter luciferase reporter counterscreen, at 3.6 µM, stronger effect = higher value

| SMILES | inhibition |
| --- | --- |
| Cn1ncnc2c(=O)n(C)c(=O)nc1-2 | 76.9% (active) |
| Cc1nc2c(=O)n(C)c(=O)nc-2n(C)n1 | 78.3% (active) |
| O=c1[nH]c(=S)[nH]c(O)c1N=Nc1ccc(S(=O)(=O)N2CCc3ccccc32)cc1 | 35% (active) |

biological target: Nuclear receptor subfamily 5 group A member 2 (Homo sapiens) (UniProt O00482); test: NR5A2 activity suppression in reporter cells – cell-based, luminescence, confirmation (AID 651613; in the data active = inhibition above about 42%;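 note: HEK293T cells co-transfected with LRH-1 and StAR promoter luciferase reporter; 0% = vehicle wells and 100% = parental cells lacking receptor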); conditions: cell-based LRH-1 luciferase reporter, inverse agonism; at 3.6 µM; stronger effect = higher value
Sequence (O00482 whole entry, looked up): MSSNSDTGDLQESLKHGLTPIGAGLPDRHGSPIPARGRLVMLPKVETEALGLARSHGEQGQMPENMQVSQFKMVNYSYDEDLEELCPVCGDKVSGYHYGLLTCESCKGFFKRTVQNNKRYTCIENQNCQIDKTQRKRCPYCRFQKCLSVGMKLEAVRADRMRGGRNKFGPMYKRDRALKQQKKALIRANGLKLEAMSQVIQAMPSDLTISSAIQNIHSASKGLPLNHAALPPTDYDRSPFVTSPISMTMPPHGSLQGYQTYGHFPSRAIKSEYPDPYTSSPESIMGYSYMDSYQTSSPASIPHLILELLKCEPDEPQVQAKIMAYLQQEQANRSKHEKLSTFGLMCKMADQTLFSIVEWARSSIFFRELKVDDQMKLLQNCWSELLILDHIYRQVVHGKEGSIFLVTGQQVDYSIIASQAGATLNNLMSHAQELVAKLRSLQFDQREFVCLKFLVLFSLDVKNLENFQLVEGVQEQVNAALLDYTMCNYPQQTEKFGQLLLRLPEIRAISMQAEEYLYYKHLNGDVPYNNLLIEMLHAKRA

| SMILES | inhibition |
| --- | --- |
| Cn1ncnc2c(=O)n(C)c(=O)nc1-2 | 92.6% (active) |
| Cc1nc2c(=O)n(C)c(=O)nc-2n(C)n1 | 94.5% (active) |
| O=c1[nH]c(=S)[nH]c(O)c1N=Nc1ccc(S(=O)(=O)N2CCc3ccccc32)cc1 | 49.8% (active) |

biological target: Steroidogenic factor 1 (Homo sapiens) (UniProt Q13285); test: inverse agonism at SF1 nuclear receptor – cell-based, luminescence, high throughput, counter-screen for LRH-1 inverse agonist project (AID 651614; in the data active = inhibition above about 44%;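 note: cells cotransfected with StAR promoter reporter and SF1 expression vector; 0% = vehicle on cells with receptor and 100% = vehicle on cells lacking receptor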); conditions: cell-based SF1 luciferase reporter, at 3.6 µM, stronger effect = higher value
Sequence (Q13285 whole entry, looked up): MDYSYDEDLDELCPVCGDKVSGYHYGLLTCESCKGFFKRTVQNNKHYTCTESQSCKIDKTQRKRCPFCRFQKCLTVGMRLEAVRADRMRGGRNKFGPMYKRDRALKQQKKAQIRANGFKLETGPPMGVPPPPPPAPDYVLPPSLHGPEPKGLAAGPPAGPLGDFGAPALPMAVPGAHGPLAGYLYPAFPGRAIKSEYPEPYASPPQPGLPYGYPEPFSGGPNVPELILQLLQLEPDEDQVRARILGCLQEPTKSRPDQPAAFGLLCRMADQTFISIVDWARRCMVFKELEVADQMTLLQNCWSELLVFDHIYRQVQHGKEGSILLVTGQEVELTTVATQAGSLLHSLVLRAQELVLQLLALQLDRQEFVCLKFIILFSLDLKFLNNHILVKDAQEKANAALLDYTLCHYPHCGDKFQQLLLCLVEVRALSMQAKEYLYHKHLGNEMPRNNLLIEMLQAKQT

| SMILES | inhibition |
| --- | --- |
| Cn1ncnc2c(=O)n(C)c(=O)nc1-2 | 84.3% (active) |
| Cc1nc2c(=O)n(C)c(=O)nc-2n(C)n1 | 83.4% (active) |
| O=c1[nH]c(=S)[nH]c(O)c1N=Nc1ccc(S(=O)(=O)N2CCc3ccccc32)cc1 | 47.9% (active) |

test system: not listed separately; test: compounds suppressing VP16-driven luciferase signal – cell-based, luminescence, high throughput, counter-screen for LRH-1 inverse agonist project (AID 651615; in the data active = inhibition above about 33%); conditions: Gal4-VP16 luciferase reporter cells, at 3.6 µM, stronger effect = higher value

| SMILES | inhibition |
| --- | --- |
| Cn1ncnc2c(=O)n(C)c(=O)nc1-2 | 87.6% (active) |
| Cc1nc2c(=O)n(C)c(=O)nc-2n(C)n1 | 90.8% (active) |
| O=c1[nH]c(=S)[nH]c(O)c1N=Nc1ccc(S(=O)(=O)N2CCc3ccccc32)cc1 | 7.96% (inactive) |
